HCV inh = HCV inhibition; Huh7.5.1 HCVcc-Cre infection, luciferase reporter, 44 h; Potency, µM (titrated, usually from 41.8 µM), for inactives: at the highest dose activity change, negative = inhibition, usual class: inhibitors; hit rate 3.4% among 340,000; AID 651820; also: potency is read from the fitted curve at half-maximal effect; % is scaled to controls: 0 for no effect and ±100 for the full control effect
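HCVcc-Cre virus at an moi near 0.5 was added right after compound to cells cultured 4 h from seeding (1,000 cells/well). Luciferase activity was determined 44 h later, 15 min after substrate addition at RT.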
Pf growth 48h = inhibits P. falciparum growth in the first generation, 48 h | P. falciparum luciferase growth in erythrocytes, 48 h | Potency, µM (highest dose often 28.7 µM), inactives show top-dose activity change, negative = inhibition, usual class: inhibitors | AID 504832 | hit rate 5.9% among 310,000; also: potency is read from the fitted curve at half-maximal effect; % is scaled to controls: 0 for no effect and ±100 for the full control effect
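Erythrocytes infected with P. falciparum carrying an integrated firefly luciferase reporter (2% hematocrit, 0.1% parasitemia final) were exposed to compounds in RPMI 1640 with 0.5% Albumax at 37 C, 5% CO2. Growth inhibition was scored as reduced luminescence.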
NS1 inh = influenza NS1 inhibition; Potency, µM (series often up to 46.1 µM), for the others: at the top dose activity, positive = more growth; hit rate 0.4% among 270,000; AID 2326; calls by dose curve; also: potency is read from the fitted curve at half-maximal effect; actives are rising curves; nearly all actives have a fitted effect of over 50% in size
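Compounds were scored for reversing the slow growth caused by influenza A NS1 in S. cerevisiae, measured by optical density at 600 nm. Assay medium contained 2% galactose at pH 6.0; NS1-free yeast of the same strain were the positive control.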
Vaccinia Venus = vaccinia inhibition (Venus reporter); Vaccinia virus Venus reporter expression, fluorescence; Potency, µM (series often up to 36.5 µM), inactives show at the highest dose activity change, negative = inhibition, actives largely listed as inhibitors; hit rate 0.46% among 330,000; AID 720580; calls by dose curve; tested in A549 cells; also: potency is read from the fitted curve at half-maximal effect; % is scaled to controls: 0 for no effect and ±100 for the full control effect; nearly all actives have a fitted effect of over 30% in size
VACV mCherry inh = vaccinia inhibition (mCherry reporter); AID 720579; hit rate 0.63% among 310,000; Vaccinia virus mCherry reporter infection, fluorescence; Potency, µM (series often up to 36.5 µM), for the others: at the highest dose activity change, negative = inhibition, usual class: inhibitors; calls by dose curve; tested in A549 cells; also: potency is read from the fitted curve at half-maximal effect; % is scaled to controls: 0 for no effect and ±100 for the full control effect; nearly all actives have a fitted effect of over 35% in size
Pf growth 96h = P. falciparum growth inhibition at 96 hour, primary screen for plastid delayed-death inhibitors. Potency, µM (series often up to 28.7 µM), inactives show at the top dose activity change, negative = inhibition, usual class: inhibitors. AID 504834. P. falciparum luciferase reporter growth, 96 h. hit rate 6.9% among 320,000; also: potency is read from the fitted curve at half-maximal effect; % is scaled to controls: 0 for no effect and ±100 for the full control effect
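Luminescence readout: decreased luciferase signal marks inhibited growth of reporter-expressing P. falciparum in infected red cells (2% hematocrit, 0.05% parasitemia final), exposed to compound two generations (96 h, 37 C, 5% CO2).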
NS1 inh valid = validation of influenza NS1 protein function inhibitors; shares compounds with NS1 inh; influenza NS1 function cell assay, 15-point titration; activity change, negative = inhibition, % at 32.9 µM; 1,400 tested, under 10 active; AID 492980; calls by dose curve; also: 0% is about no effect
PR8 titer = reduces influenza A/PR/8/34 replication in MDCK cells; MDCK infected influenza A/PR/8/34, virus titer TCID50; hits give low values; virus titer (log TCID50), log10 TCID50 at 5 µM; AID 504647; hit rate 30% among 95; shares compounds with NS1 inh; call rule not given here
Numbers without * were called inactive; i = inactive; ? = inconclusive; . = not tested or not shown; ! = not active in a repeat; [ ] = dose if it differs, or a comment. Sampled rows, rich in hits. Any-hit rate of the full collection: about 11%. Unless noted, calls follow the shape of the dose curve; as a rule, active = well fitted inhibition curve with a large enough effect; inconclusive = small, poorly fitted or top-dose-only effect, or another doubt; inactive = no such curve, though single readings can be large or run the other way.

SMILES	HCV inh	Pf growth 48h	NS1 inh	Vaccinia Venus	VACV mCherry inh	Pf growth 96h	NS1 inh valid	others
S=C1c2ccccc2CN1c1ccccc1	9%	78%	?	-22%	-6%	80%	1
O=C1NC(=O)C(c2ccccc2[N+](=O)[O-])=C1Nc1ccc(O)c(Cl)c1	-17%	21%	35µM*!	-14%	-8%[60.7 µM]	?	-13
Cc1cc(C(F)(F)F)c2c(=O)[nH]c(=O)n(Cc3ccccc3)c2n1	-30%	-7%	-1%	-11%	i	?	.
CSc1cc(-c2ccc(Cl)cc2)c(C(=O)NN)s1	3.5µM*	?	?	.	.	12µM*	-20
Cc1ccccc1-c1nc(CN2CCC(C(=O)NCCc3ccccc3)CC2)c(C)o1	.	.	.	-7%	-14%	.	.
CCOC(=O)C1=C(C)N=C2SC(C(=O)OC)=CC(=O)N2C1c1cccc(OC)c1 (stereo unspecified)	10%	7.4µM*	14µM*	-18%	-18%	-16%	-19
O=C(NCc1nc(-c2ccccc2)no1)c1ccc2c(c1)OCO2	?	16%	-86%	-7%	i	.	.
CCCC(c1nnnn1CCC(C)C)N1CCC(C(N)=O)CC1 (stereo unspecified)	-4%	12µM*	1.1µM*	-15%	-16%	9.3µM*	0
Cc1cc(C)n(-c2nc3ccccc3nc2N2CCCCCC2)n1	0%	?	-8%[9.22 µM]	-14%	-15%	-14%	.
CC1(C)Cc2c(sc3nc(-c4ccccc4Cl)n(N)c(=O)c23)CO1	?	.	7%	-23%	i[1.46 µM]	13%	.
CNC(=O)CN(c1cccc(Br)c1)S(C)(=O)=O	6%	16%	14%	-14%	-21%	.	.
Cc1cc2n(c1)CCn1c(C)ccc1-2	-7%	16%	13µM*	.	.	.	-12
COc1ccc(NC(=S)NNC(=S)Nc2cccc(C(F)(F)F)c2)cc1	?	?	0%	-19%[7.34 µM]	?	?	.
O=C(Cc1cc(=O)[nH][nH]1)N/N=C/C=C/c1ccccc1	-10%	8%	5µM*!	9%	.	-8%	33
CCC1c2ccc(C)n2CCN1C(=O)Nc1ccccc1OC (stereo unspecified)	-14%	?	16µM*	2%	-3%	111%	3
CN(C)S(=O)(=O)c1cc(NC(=O)CSc2ncc(C(F)(F)F)cc2Cl)ccc1Cl	?	-28%	13µM*	-11%	-23%	?	-11
CCOC(=O)C1CCN(S(=O)(=O)c2ccc3[nH]c(=O)c(=O)[nH]c3c2)CC1	22%	-23%	.	-7%	-1%	9%	.
COc1ccccc1NC(=O)N(C)C[C@H]1Oc2cc(Br)ccc2S(=O)(=O)N([C@H](C)CO)C[C@H]1C	.	.	.	-11%	?	.	.
COC(=O)N=Nc1c(O)[nH]c2ccc(Br)cc12	-44%	46%	-3%	-10%	-28%	41%	.
O=C(COC(=O)c1ccc(O)cc1)Nc1cccc(S(=O)(=O)NC2=NCCCCC2)c1	-3%	?	-7%	-2%	-24%	?	.
O=C(NCc1ccc(F)cc1)N[C@@H](Cc1ccccc1)C(=O)O	28%	20%	1µM*	.	.	?	22
COc1ccc(-c2nn(-c3ccccc3)cc2/C=C2/SC(=S)N(CCC(=O)O)C2=O)c(C)c1	19%	-2%	11µM*	-14%	i	5.9µM*	?
CCOc1ccccc1NC(=O)C1=C(C)Nc2ncnn2C1c1cccs1 (stereo unspecified)	.	.	.	-4%	-16%	.	.
c1ccc(-c2nnc(-c3ccccc3)c(-c3c[nH]c4ccccc34)n2)cc1	-18%	-6%	10%	-10%	.	6%	.
Fc1ccc(CN(Cc2ccccc2)C(c2cccs2)c2nnnn2C2CCCCC2)cc1 (stereo unspecified)	?	?	4%	-25%	-15%	.	.
SMILES	HCV inh	Pf growth 48h	NS1 inh	Vaccinia Venus	VACV mCherry inh	Pf growth 96h	NS1 inh valid	others
O=C(Nc1ccc2c(c1)OCO2)Nc1ccc2c(c1)OCO2	-2%	63%	7%	.	.	48%	.
Cc1sc2nc(CN(Cc3cccs3)C(=O)NC3CCCCC3)[nH]c(=O)c2c1C	11µM*	?	0.45µM*	?	-28%	-4%	?
Cc1ccc(-n2c(Cc3cccn3C)nnc2SCC(=O)N2CCc3ccccc32)cc1	.	?	7.9µM*	-21%	-26%	.	-19
Cn1cnc([N+](=O)[O-])c1S(=O)(=O)Oc1cccc2ccccc12	?	.	.	-32%	?	.	.
CCC1CCCCN1CCCNC(=O)CN1C(=O)CSc2ccc(S(=O)(=O)N3CCC(C)CC3)cc21 (stereo unspecified)	-3%	0%	1.8µM*	-6%	-13%	25%	-5
Cc1ccc(NC2CCCN(C(=O)CCN3CCOCC3)C2)cc1C (stereo unspecified)	8%	6%	?	.	.	?	-3
COc1cc(NC(=O)N[C@@H](Cc2ccccc2)C(=O)O)cc(OC)c1	30%	3%	?	-10%	i	?	18
CC(C)CCNC(=O)C1CCC(CNS(=O)(=O)c2ccc(Cl)cc2)CC1 (stereo unspecified)	6%	0%	-1%	.	.	31%	.
COc1ccccc1NC(=O)Nc1nnc(CC(=O)Nc2cccc(C)c2)s1	-19%	63%	1%	.	.	?	.
Cc1cc(OCc2ccc(C(=O)NN=C3CCCC3)cc2)ccc1Cl	-6%	3%	14µM*	-27%	?	0%	?
O=C(O)CSc1cnc2ccccc2n1	17%	.	16µM*	-8%	.	-5%	7
COC(=O)[C@@H](NC(=O)NCc1ccccc1F)C(C)C	13%	43%	-2%	-25%	i	.	.
FC(F)(F)c1cccc(NC(=S)N2CCN(c3cccc(C(F)(F)F)c3)CC2)c1	-20%	-4%	?	-26%	-27%	5.9µM*	31
